The sample as a whole holds a higher share of hits than the screen did.
CBX7 inh: CBX7 inhibition, primary AlphaScreen; O95931; AlphaScreen His6-CBX7 / biotin-H3K27me3 peptide binding; stronger effect = lower value; normalised signal (fraction of DMSO) (test concentration not listed); 1.1% of 66,000 active; AID 1224903; in the data active means normalised signal below about 0.5
Target sequence (O95931 whole entry, looked up): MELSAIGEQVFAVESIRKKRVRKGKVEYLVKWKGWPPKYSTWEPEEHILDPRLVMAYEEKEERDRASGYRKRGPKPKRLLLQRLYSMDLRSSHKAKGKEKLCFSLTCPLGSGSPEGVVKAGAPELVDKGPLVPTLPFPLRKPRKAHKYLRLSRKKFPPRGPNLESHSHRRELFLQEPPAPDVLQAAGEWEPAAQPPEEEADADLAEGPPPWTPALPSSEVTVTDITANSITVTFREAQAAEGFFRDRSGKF
Active calls of the source: *.

COc1ccccc1Cc1nc2ccccc2nc1SCC(=O)Nc1ccc(OC)c(OC)c1 was read as CBX7 inh 1.
For Cc1ccc(-n2c(Cc3cccn3C)nnc2SCC(=O)Nc2ccc(C(F)(F)F)cc2)cc1 the results were CBX7 inh 0.95.
`CCN1CCN(c2oc(COc3ccc(F)cc3)nc2C#N)CC1` gave CBX7 inh 0.94.
For COc1ccc2[nH]c(C)c(CCNC(=O)Cn3nc(C(F)(F)F)cc3C)c2c1 the results were CBX7 inh 0.79.
Cc1ccc(Nc2c(-c3c[nH]c4ccccc34)nc3ccc(Br)cn23)cc1 was read as CBX7 inh 0.49*.
`O=C(O)c1ccc(S(=O)(=O)c2ccc3c(c2)C(=O)N(c2cccc(C(=O)O)c2)C3=O)cc1` gave CBX7 inh 0.91.
Screening Cc1nc(N)sc1-c1csc(Nc2ccc(Cl)cc2)n1 returned CBX7 inh 0.38*.
`CCOc1ccc(-c2nnc(Nc3ccc(C)cc3)c3ccccc23)cc1` gave CBX7 inh 0.59.
CCOC(=O)c1c(NC(=O)c2ccccc2Br)sc2c1CCN(C(=O)OCC)C2 was read as CBX7 inh 1.2.
Screening COc1ccc(CN2C(=O)c3ccccc3C2C(=O)NCCCN2C(C)CCCC2C)c(OC)c1 (centres undefined) returned CBX7 inh 1.1.
N#Cc1nc(COc2ccc(Cl)cc2)oc1N1CCCCCC1 was read as CBX7 inh 0.37*.
For CCOc1ccc(N2C(=O)CC(NCCc3ccccn3)C2=O)cc1 (centres undefined) the results were CBX7 inh 0.86.
For CCOC(=O)c1cnc2c(C)cc(C)cc2c1Nc1ccc(OCC)cc1 the results were CBX7 inh 1.1.
`c1ccc(CNC2CCCc3c2[nH]c2ccc(-c4ccccc4)cc32)cc1` (centres undefined) gave CBX7 inh 0.67.
`CCOc1ccc2nc(N3CCCC(C(=O)N4CCC(C(N)=O)CC4)C3)sc2c1` (centres undefined) gave CBX7 inh 1.
Screening COCCCNc1nc(CC(=O)OC)nc2sc(C)c(C)c12 returned CBX7 inh 0.99.
For Cc1ccccc1OCC(=O)NCCc1nc2ccccc2[nH]1 the results were CBX7 inh 1.
For Cc1nc2sccn2c1-c1csc(Nc2ccc(Cl)cc2)n1 the results were CBX7 inh 0.75.
`Cc1ccccc1NC(=O)c1ccc(F)c(S(=O)(=O)N2CCN(c3ccccc3)CC2)c1` gave CBX7 inh 0.99.
For Cc1ccc2nc(NC(=O)C3CCCN3S(=O)(=O)c3cccc4cccnc34)sc2c1 (centres undefined) the results were CBX7 inh 0.92.
Cc1ccc(NC(=O)c2ccccc2O)nc1 was read as CBX7 inh 0.92.
`COCCCNC(=O)c1nc(-c2ccc(OC)c(OC)c2)oc1C` gave CBX7 inh 1.
For Fc1ccccc1COc1ccc(-c2nnn(Cc3ccccn3)n2)cc1 the results were CBX7 inh 1.
`CSCC[C@@H](C(=O)Nc1ccc(C)c(F)c1)N1Cc2ccccc2C1=O` gave CBX7 inh 0.53.
`CC(C)(C)n1cnc2cc(NCc3cccc(Br)c3)ccc21` gave CBX7 inh 0.75.
For Cc1ccc(C(=O)Nc2c(C(=O)N3CCCCC3)cnn2-c2ccccc2)cc1 the results were CBX7 inh 0.89.
For COc1cc(Nc2nc(-c3ccc(Cl)cc3)cs2)c(OC)cc1Cl the results were CBX7 inh 1.
Screening C=CCN1C(=O)c2ccccc2Sc2ccc(C(=O)NC(C)c3ccccc3)cc21 (centres undefined) returned CBX7 inh 0.99.
Screening CCC(C)(C(=O)NC1CCCCC1)N(C(=O)c1cnccn1)c1ccccc1 (centres undefined) returned CBX7 inh 0.99.
For COC(CNC(=O)c1ccc2c(c1)N(Cc1cc(C)ccc1C)C(=O)c1ccccc1S2)OC the results were CBX7 inh 0.77.
`COc1cccc(NC2c3ccccc3C(=O)N2Cc2ccccc2)c1` (centres undefined) gave CBX7 inh 0.91.
Cc1ccc(-c2nc3ncccn3c2NC2CCCCC2)cc1 was read as CBX7 inh 0.98.
Screening Cc1ccc(Nc2nnc(-c3ccc(C)c(S(=O)(=O)NC(C)(C)C)c3)c3ccccc23)cc1 returned CBX7 inh 0.93.
Screening Cc1ccc(OCc2nc(C#N)c(N3CCCCCC3)o2)cc1 returned CBX7 inh 0.4*.
`CCOc1ccccc1NC(=O)c1cnc2ccccn2c1=O` gave CBX7 inh 0.9.
CCOc1ccc(N2C(=O)c3ccccc3C2Nc2ccc(C)cc2)cc1 (centres undefined) was read as CBX7 inh 0.92.
CCCOc1ccc(N2C(=O)CC(N3CCN(c4ccc(F)cc4)CC3)C2=O)cc1 (centres undefined) was read as CBX7 inh 1.
For CCOC(=O)c1cnc2ccc(OCC)cc2c1N1CCN(C)CC1 the results were CBX7 inh 1.2.
Screening COc1ccc(OC)c2[nH]c(=O)c(CCNC(=O)C(C)Oc3ccccc3)cc12 (centres undefined) returned CBX7 inh 0.9.
Screening N#Cc1nc(COc2ccc(Cl)cc2)oc1N1CCOCC1 returned CBX7 inh 1.2.
`O=C(NCc1ccc(F)cc1)C1CCCN(c2nnc(-n3cccc3)s2)C1` (centres undefined) gave CBX7 inh 0.62.
`O=C(NC1CCCC1)c1cc(=O)[nH]c2ccc(S(=O)(=O)N3CCCCCC3)cc12` gave CBX7 inh 0.94.
Screening Cc1cccc(Cc2c(C)nc3c(C(=O)N4CCN(c5cc(Cl)ccc5C)CC4)cnn3c2C)c1 returned CBX7 inh 0.86.
`O=C(Nc1cccc(-c2nc3ncccc3o2)c1)c1ccc(Cl)cc1` gave CBX7 inh 1.1.
Clc1ccc(Nc2nc(-c3ccc(Br)cc3)cs2)cc1Cl was read as CBX7 inh 1.
`Cc1cc(C)cc(NC(=O)CSc2nccn2-c2ccc(Cl)cc2)c1` gave CBX7 inh 0.42*.
Cc1ccc(NC2c3ncccc3C(=O)N2Cc2ccc(F)cc2)cc1C (centres undefined) was read as CBX7 inh 0.79.
`CCOC(=O)c1cnc2c(C(F)(F)F)cccc2c1Nc1ccc(O)cc1` gave CBX7 inh 0.8.
Screening COc1ccccc1-c1nnc(NC(=O)c2ccc(S(=O)(=O)N3CC(C)OC(C)C3)cc2)o1 (centres undefined) returned CBX7 inh 0.68.
COc1ccc(Nc2nc(N3CCCC3)c3ccccc3n2)cc1 was read as CBX7 inh 0.49*.
For O=C(Nc1nnc(-c2ccccc2Cl)o1)c1ccc(S(=O)(=O)N2CCOCC2)cc1 the results were CBX7 inh 0.052*.
Screening COc1cccc(CNc2ccc3c(c2)nc(C)n3C)c1OC returned CBX7 inh 0.84.
For CC(C)c1ccc(-n2cnc3cc(C(=O)NC4CCCC4)ccc32)cc1 the results were CBX7 inh 0.94.
COc1ccc(-c2nc(-c3cccc(F)c3)[nH]c2-c2ccc(OC)cc2)cc1 was read as CBX7 inh 0.58.
`O=C(C1CCC1)N1CCc2cc(S(=O)(=O)NC3CCCCC3)ccc21` gave CBX7 inh 0.98.
For COc1ccc(N2CCN(c3oc(COc4ccccc4F)nc3C#N)CC2)cc1 the results were CBX7 inh 0.55.
For Cc1nnc(NC(=O)c2ccc(S(=O)(=O)N3CCCCCC3)cc2)o1 the results were CBX7 inh 0.002*.
`Oc1ccc(-c2nc(-c3ccccc3)c(-c3cccs3)[nH]2)cc1` gave CBX7 inh 0.47*.
Screening CCOC(=O)c1cnc2ccc(OCC)cc2c1N1CCN(c2ccccc2OC)CC1 returned CBX7 inh 0.46*.
`Cc1ccc(Nc2nc(-c3sc(N)nc3C)cs2)cc1` gave CBX7 inh 0.38*.
Cc1ccc(Nc2c(-c3c[nH]c4ccccc34)nc3cccc(C)n23)cc1 was read as CBX7 inh 0.87.

Bioassay records as filed in PubChem BioAssay.
